Phagocytosis inh – inhibitors of macrophage phagocytosis, primary screen, imaging, J774A.1 cells, IgG beads; J774A.1 macrophage IgG-bead phagocytosis; inhibition, % at 5 µM; hit rate 0.07% among 110,000; AID 1029, 2008;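 active means inhibition above the mean of the plate negative controls plus 5 SD, cut at about 13% in these data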;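 further: phagocytic index as fraction of beads internalized from green versus red external bead signal; plate controls were DMSO negative control for no effect and cytochalasin-D positive control for full effect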
E-sel TNF inh – E-selectin induction blockers in HUVEC – imaging, immunofluorescence, high content, primary screen; HUVEC TNFa-induced E-selectin immunofluorescence; inhibition, % at 2 µM; hit rate 0.71% among 120,000; AID 1246, 2008;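 active means inhibition above the batch mean plus 3 SD, and confirmed as a hit on visual image review, cut at about 43% in these data; inconclusive means passes the inhibition cutoff but fails visual image review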;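 further: 0% = TNF-stimulated DMSO wells and 100% = unstimulated control wells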
F-actin modifier – modifiers of F-actin cytoskeleton organization, primary screen, imaging, HUVEC, phalloidin staining, high-content imaging; inhibition, % at 2 µM; hit rate 0.18% among 91,000; HUVEC TNFa F-actin phalloidin imaging;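 active means inhibition above the batch mean plus 3 SD and confirmed as a hit by visual image inspection, cut at about 30% in these data, passing the limit was not always enough; inconclusive means above the inhibition threshold but rejected on visual inspection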
VCAM1 TNFa inh – inhibitors of TNFa-induced VCAM1 expression, primary screen, imaging, HUVEC, TNFa stimulus, immunofluorescence; HUVEC TNFa-induced VCAM-1 immunofluorescence, high-content imaging; inhibition, % at 2 µM; hit rate 0.48% among 95,000;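 active means inhibition above the batch mean plus 3 SD, with images confirmed as a hit by eye, cut at about 37% in these data; inconclusive means inhibition above that limit but hit not confirmed in images; inactive means inhibition not above that limit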;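 further: 0% = TNF-stimulated DMSO wells and 100% = unstimulated control wells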
TNFa cytotox – cytotoxicity in TNFa-stimulated HUVEC, primary screen, cytotoxicity control for VCAM1 expression modulator project, imaging, Hoechst nuclei count | hit rate 0.17% among 93,000 | cell count reduction, % at 2 µM | AID 848, 2007 | HUVEC TNFalpha-stimulated, Hoechst cell count;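 active means cell count reduction exceeding the screen mean by over 5 SD, scaled to untreated wells per plate, cut at about 78% in these data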;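 further: cells counted after 24 h of TNF alpha exposure following the 1 h pretreatment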
SDO1 yeast rescue – growth rescue of sdo1-depleted yeast, primary screen, S. cerevisiae, bone marrow failure model | S. cerevisiae sdo1-depleted JHY4D growth rescue, OD600 30 h; stronger effect = higher value; pdr5 snq2 efflux-pump mutant strain | z-score at 10 µM | hit rate 0.21% among 140,000;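 active means z-score above 3 at both the 24 hr and the 30 hr optical density reads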;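 further: z-score against mean and SD of all compound wells on the same plate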
sdo1 rescue conf – SDO1-depleted yeast growth rescue, concentration-response, diseases of bone marrow failure, JHY4D, OD600 | hit rate 44% among 440 | AID 949, 2007 | OD recovery (no concentration beside the values) | shares compounds with SDO1 yeast rescue | S. cerevisiae JHY4D (SDO1-depleted) growth rescue, 30 h; stronger effect = higher value; efflux-deficient strain, SNQ2 and PDR5 mutated;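 active means yeast growth recovered at 30 hours, either rising with dose fitted slope above 0.001 or with average optical density gain above 0.07, some results past the limit were not filed as active; inactive means growth falling with dose or no effect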;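 further: gain in OD600 from 0 h to 30 h averaged across all seven doses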
Starred values were filed as active, the others as inactive; ? = inconclusive; . = no result shown. Sampled rows, rich in hits. Any-hit rate of the full collection: about 1.2%.

SMILES	Phagocytosis inh	E-sel TNF inh	F-actin modifier	VCAM1 TNFa inh	TNFa cytotox	SDO1 yeast rescue	others
COc1ccc(OCC(=O)N2CCN(Cc3nc4cc([N+](=O)[O-])ccc4n3C)CC2)cc1	-13	.	.	.	.	-0.72
C[C@H]1CCC/C=C/C2C[C@H](O)CC2[C@H](O)/C=C/C(=O)O1 (some centres not stated)	.	.	.	.	.	-0.69
C=CCOC(=O)C1=C(C)OC(N)=C(C#N)C12C(=O)N(CN1CCOCC1)c1ccccc12 (configuration not stated)	0	.	-48	88*	91*	0.25
O=C1C(=O)c2cccc3cccc1c23	3	4	.	.	.	-0.36
O=C(N/N=C/c1c(O)n(CCC2=CCCCC2)c(=O)[nH]c1=O)c1ccccc1	-6	.	.	.	.	1
CCOC(=O)C1=C(C)OC(N)=C(C#N)C12C(=O)N(C)c1ccccc12 (configuration not stated)	.	9	5	10	-4	0.72
C[N+]1=C(/C=C/Nc2ccccc2)C(C)(C)c2ccccc21	-3	-8	.	.	.	6.2*	sdo1 rescue conf=0.14*
Nc1ccccc1N=Cc1c(O)n(CCC2=CCCCC2)c(=O)[nH]c1=O	1	-21	18	18	-22	7.4*	sdo1 rescue conf=0.059
COc1ccc(Oc2cc(NC(=O)c3nn(C)cc3[N+](=O)[O-])cc([N+](=O)[O-])c2)cc1	-1	90*	24	90*	39	-0.73
CCOC(=O)C(C)(CC)NC(=O)CSP(=S)(OCC)OCC (configuration not stated)	0	2	-3	4	10	0.2
CN(C)C(=O)Oc1c(Cl)cc(Cl)c2cccnc12	.	74*	.	.	.	.
CN1/C(=C\C=C\C2=[N+](C)c3ccc4ccccc4c3C2(C)C)C(C)(C)c2ccccc21	.	7	14	84*	28	-1.2
COc1ccc(N2C(=O)NC(=O)C(CCc3ccncc3)(CCc3ccncc3)C2=O)cc1	.	10	3	30	-21	-0.2
O=C1C2(c3ccccc3)CN3CN(C2)CC1(c1ccccc1)C3	-1	-10	1	11	-18	-0.12
Oc1cccc(/C=N/NP(=S)(c2ccccc2)c2ccccc2)c1	-1	.	5	-14	0	-0.49
CC(O)(CS(=O)(=O)c1ccccc1)C(=O)Nc1cccc(C(F)(F)F)c1 (configuration not stated)	.	-2	34	10	-32	1.7
CN1/C(=C\C=Nc2ccccc2)C(C)(C)c2ccccc21	-2	-20	10	12	-8	0.22
O=c1[nH]c(=O)n(Cc2ccco2)c(O)c1C=NCCCn1ccnc1	-1	22	0	1	4	0.26
CCN(CC)CCOC(=O)c1ccc(N=Cc2c(O)[nH]c(=O)[nH]c2=O)cc1	0	51*	-17	16	5	0.73
CSc1ccc(CNC2CN3CCC2CC3)cc1 (configuration not stated)	-2	-3	-17	93*	86*	-0.48
CCN(CC)CCCN=Cc1c(O)n(Cc2ccc(F)cc2)c(=O)[nH]c1=O	-1	.	-20	-4	5	0.94
COC(=NC1CCCC1)C(O)c1c[nH]c2ccccc12 (configuration not stated)	.	7	5	-8	8	0.72
COC(=O)C1CN(C#N)N(c2ccc(Cl)cc2)C12c1ccccc1-c1ccccc12 (configuration not stated)	.	63*	?	.	.	-2.1
Cn1c(O)c(C(=N)COc2cccc(Cl)c2)c(=O)n(C)c1=O	-2	65*	20	5	-13	-0.09
O=c1c2ccccc2[se]n1-c1ccccc1	.	.	.	.	.	-2
SMILES	Phagocytosis inh	E-sel TNF inh	F-actin modifier	VCAM1 TNFa inh	TNFa cytotox	SDO1 yeast rescue	others
CCN(CC)CCN=Cc1c(O)n(Cc2ccccc2)c(=O)[nH]c1=O	104*	-21	-9	1	-3	0.34
O=C(c1ccc2c(c1)ncn2C1CCCCC1)N1CCC2(CC1)OCCO2	.	.	-27	92*	80*	0.39
CC1CCC/C=C/C2CC(O)CC2C(O)/C=C/C(=O)O1 (configuration not stated)	3	98*	13	94*	87*	-0.34
CC(=O)Nc1ccc(OCCF)cc1	.	100*	.	.	.	.
COc1ccccc1N=Cc1c(O)n(C)c(=O)n(C)c1=O	0	.	-9	0	-28	3.2*	sdo1 rescue conf=0.083*
CCCCOC(=O)C1=C(N)OC2=C(C(=O)CC(C)(C)C2)[C@]12C(=O)N(C)c1ccccc12	1	-9	.	.	.	-0.76
O=C1C(=O)c2ccccc2-c2ccccc21	0	-26	18	84*	41	-2.9
CC(=NCCCO)c1c(O)n(Cc2ccccc2)c(=O)[nH]c1=O	.	-26	39	94*	.	0.56
O=C(c1cc2ccccn2n1)N1CCC2(CC1)OCCO2	-3	.	-32	-3	4	0.01
